In the library only some 1.8% were active in any assay of this set; here they are far more common.
PfHsp40 yeast: rescue of yeast from PfHsp40 toxicity, primary screen, S. cerevisiae, ATP luminescence; S. cerevisiae expressing PfHsp40, growth rescue; growth rescue, % at 12.5 µM; 340,000 compounds, 0.68% hits; AID 504582, 2011; in the data active = growth rescue above about 28%, passing the limit was not always enough;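 also: yeast W303a lacking pdr1 and pdr3 grown in galactose medium; growth measured after three days at 30 °C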
MazEF act: activators of E. coli MazEF toxin-antitoxin RNase, primary screen, biochemical, fluorescence, uHTS | 350,000 compounds, 0.32% hits | activation, % at 20 µM | Endoribonuclease toxin MazF (Escherichia coli (strain K12)), P0AE70 | FAM/BHQ RNA-DNA oligo cleavage fluorescence, 5 h | AID 504720, 2011; in the data active = activation above about 50%
Target sequence (P0AE70 whole entry, looked up): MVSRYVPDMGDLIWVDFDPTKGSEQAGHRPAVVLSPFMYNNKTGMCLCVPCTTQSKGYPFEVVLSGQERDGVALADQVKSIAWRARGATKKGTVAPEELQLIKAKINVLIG
PriA SSB inh: inhibitors of Klebsiella pneumoniae PriA binding to SSB C-terminal tail, primary screen, biochemical, AlphaScreen. PriA–SSB C-terminal tail interaction (Klebsiella pneumoniae). AlphaScreen SSBct-PriA binding, biotinylated peptide. inhibition, % at 33 µM. 430,000 compounds, 0.6% hits. AID 1272365, 2023; in the data active = inhibition mostly above about 37%, no sharp cut-off; inactive = mostly below about 20%
PrPC surface inh: inhibitors of human cell surface prion protein PrPC, primary screen, cell-based, TR-FRET | Major prion protein (Homo sapiens), P04156 | TR-FRET read-out | inhibition, % at 13.8 µM | 370,000 compounds, 0.43% hits; in the data active = inhibition above about 24%
PrP UTR inh: inhibition of PrP 5' UTR reporter expression; inhibition, % (test concentration not listed); cell-based PrP 5' UTR mRNA reporter, plate reader; 340,000 compounds, 0.35% hits; in the data active = inhibition above about 52%
Hits are given with their value; i = inactive; nt = not tested or not shown; + = active, no number; ! = not active in a repeat.

SMILES | PfHsp40 yeast | MazEF act | PriA SSB inh | PrPC surface inh | PrP UTR inh
CCSc1ccccc1C(=O)Nc1nc(-c2ccc(Cl)s2)cs1 | nt | nt | i | nt | nt
CCn1c(CNc2ccc(Cl)cc2)nnc1SCC#N | i | i | i | i | i
C=CCn1c(SCc2csc(C)n2)nc2scc(-c3ccccc3Cl)c2c1=O | nt | nt | i | nt | nt
COc1ccc(-c2nnc(SCc3nnc(-c4ccccc4)o3)n2-c2ccccc2)cc1 | i | 69 | i | i | i
COc1cc(N)c2ncccc2c1 | nt | nt | 47 | nt | nt
Cc1ccc(C(O)(C(=O)NNc2ccc3ccccc3n2)c2ccc(C)cc2)cc1 | 75! | i | i | i | i
CCNc1nnc(CCn2nc(C)c(Br)c2C)s1 | i | i | i | i | i
O=C(NC(C(=O)NN=Cc1cc([N+](=O)[O-])ccc1O)c1n[nH]c(=O)c2ccccc12)c1ccccc1 (stereo not given) | nt | nt | i | nt | nt
Cc1cccc(Cn2cc(COC(=O)NCCc3ccccc3)nn2)c1 | nt | nt | nt | i | nt
Oc1c(Br)cc(Br)cc1Br | i | i | i | i | i
O=C(NC(=S)Nc1ccc(CN2CCCCC2)cc1)c1ccco1 | 128 | i | i | i | i
COc1cccc(COc2cn(C)c(C(=O)Nc3ccc4c(c3)OCO4)cc2=O)c1 | nt | nt | i | nt | nt
N#CC1=C(N)Oc2c(oc(CO)cc2=O)C1c1ccsc1 (stereo not given) | i | i | i | i | i
CCOC(=O)N1CCN(c2cc(=O)n(-c3ccccc3Cl)c(=O)[nH]2)CC1 | i | i | 104 | i | i
O=C(c1cccc(Cl)c1)N1CCN(c2ccnc3cc(Cl)ccc23)CC1 | nt | nt | nt | i | nt
C[C@@H]1ON(C)[C@H]2C[C@H]3c4cc(-c5ccc6c(c5)OCO6)ccc4CCN3C[C@@H]12 | nt | nt | nt | i | nt
COc1ccc2c(CC(=O)Nc3nc(C)cs3)coc2c1 | i | i | i | i | i
Cc1ccc(NC(=O)c2cc(=O)[nH]c3ccc(S(=O)(=O)N4CCOCC4)cc23)nc1 | i | i | i | i | i
Cc1[nH]nc(-c2nn3c(-c4ccccn4)nnc3s2)c1Br | nt | nt | 67 | nt | nt
O=C(c1ccccc1S(=O)(=O)C(F)F)N1CCN(c2ncnc3c2nnn3Cc2ccccc2)CC1 | nt | nt | i | nt | nt
NS(=O)(=O)c1ccc(CCNC(=O)c2cc(-c3ccc(Br)cc3)nc3ccccc23)cc1 | i | i | i | i | i
CC(C)(C)NC(=O)C(=O)Nc1nc(-c2ccccn2)cs1 | nt | nt | 101.3 | nt | nt
COc1ccc(N2C(=O)c3cccc4c(N(C)CCO)ccc(c34)C2=O)cc1 | i | 155 | i | i | i
CCOc1cc(/C=C2/SC(=S)N(CC3CCCO3)C2=O)ccc1O (stereo not given) | i | + | i | i | i
CCN(CC)CCn1c(=O)n(-c2ccc(Cl)cc2)c(=O)c2c3c(sc21)CN(C)CC3 | i | 660 | i | i | i
SMILES | PfHsp40 yeast | MazEF act | PriA SSB inh | PrPC surface inh | PrP UTR inh
C/[N+]([O-])=C\c1ccc2ccc3cccnc3c2n1 | nt | nt | 153.5 | nt | nt
CCS(=O)(=O)c1ccc(-c2nnc(NC(=O)COc3ccccc3F)o2)cc1 | nt | nt | i | nt | nt
CCOc1ccc(S(=O)(=O)Nc2ccc(Nc3ccc(-n4cccn4)nn3)cc2)cc1 | nt | nt | 70 | nt | nt
CCN(CC)c1ccc2cc(-c3nnc(-c4ccccc4)o3)c(=O)oc2c1 | i | 900 | i | i | i
COc1ccc(S(=O)(=O)Nc2cccc(C(=O)Nc3nnc(C4=COCCO4)o3)c2)cc1 | nt | nt | 56 | nt | nt
c1ccc(-c2nnc3sc(-c4ccccn4)nn23)cc1 | nt | nt | i | nt | nt
Cc1cc(C(=O)CCl)c(C)n1CCc1ccc(F)cc1 | i | i | i | i | i
Cc1ccc(CNC(=O)c2ccc(Cn3nc(C)c(Cl)c3C)o2)cc1 | 154 | i | i | i | i
O=[N+]([O-])c1ccc(Sc2nnnn2-c2ccccc2)c(Cl)c1 | i | i | 45 | i | i
COc1ccc(C)c2sc(NC(=O)[C@@H]3CCCN3S(=O)(=O)c3ccc(F)cc3)nc12 | nt | nt | i | nt | nt
CN(C)CCCN(C(=O)c1ccc(S(=O)(=O)N2CCCc3ccccc32)cc1)c1nc2c(Cl)cccc2s1 | nt | nt | 39.0 | nt | nt
COc1cc(C=NNC(N)=O)c(Br)cc1OCC(=O)Nc1ccccc1C | nt | nt | i | nt | nt
CS(=O)(=O)N1CCC(C(=O)N2CCC(Oc3ccc(Cl)cn3)CC2)CC1 | nt | nt | i | nt | nt
Cn1c2[n+](c3ccccc3c1=O)Cc1ccccc1-2 | nt | nt | i | nt | nt
O=C(NC(C(=O)N/N=C/c1cc([N+](=O)[O-])ccc1O)c1n[nH]c(=O)c2ccccc12)c1ccccc1 (stereo not given) | 82 | i | nt | i | i
COc1ccc2ccccc2c1C1C=C(c2ccccc2)NC(=S)N1 (stereo not given) | nt | nt | 36 | nt | nt
COc1ccc(-c2cn3c(CCC(=O)Nc4nc(C)cs4)csc3n2)cc1 | nt | nt | i | nt | nt
COc1cccc(CNc2ccc3[nH]c(=O)[nH]c3c2)c1OCc1ccc(F)cc1 | i | i | i | i | i
O=C(NCCn1ccnc1-c1ncccn1)NCc1ccc(Cl)cc1 | nt | nt | i | nt | nt
O=C(Nc1nc(-c2ccccn2)cs1)c1ccc([N+](=O)[O-])s1 | nt | nt | i | nt | nt
COc1ccc(NC(=O)Nc2cnccn2)c(OC)c1 | i | i | i | i | i
Cc1cccc(C(=O)Nc2nc(-c3ccccn3)cs2)c1[N+](=O)[O-] | nt | nt | 97 | nt | nt
COc1ccc(S(=O)(=O)C(CNC(=O)c2cccc(OC)c2OC)c2ccco2)cc1 (stereo not given) | nt | nt | i | nt | nt
O=C(Nc1nc(-c2ccccn2)cs1)c1ccc(Cl)cc1 | nt | nt | 73.3 | nt | nt
Cc1cc(C)n(-c2nc3nonc3nc2Nc2cccc(C)c2C)n1 | i | 190 | i | i | i
SMILES | PfHsp40 yeast | MazEF act | PriA SSB inh | PrPC surface inh | PrP UTR inh
COc1cccc(-c2ccc(CC[C@H]3O[C@H]4CC[C@H](CO)O[C@H]4C[C@H]3NS(C)(=O)=O)cc2)c1 | nt | nt | nt | i | nt
CC(C)(C)c1ccc(-c2nnc3sc(-c4ccccn4)nn23)cc1 | i | i | 46 | i | i
CC1(C)Cc2ccccc2C(CCl)=N1 | nt | nt | 45.0 | nt | nt
COc1ccc(-c2nc(C#N)c(N3CCCCC3)o2)cc1 | i | i | 50 | i | i
O=S(=O)(NCC1CC1)c1cccc(S(=O)(=O)N2CCCC2)c1 | i | i | i | i | i
CCCCn1c(=O)c(C(=O)NCc2ccncc2)c(O)c2ccccc21 | 219 | i | i | i | i
COc1cccc(NC(=O)c2ccc(NS(=O)(=O)c3cccs3)cc2)c1 | i | i | i | i | i
COC(=O)C1(O)CC(C(C)C)=NN1C(=O)c1ccccc1 (stereo not given) | 45 | i | i | i | i
O=C(Nc1nc(-c2ccccn2)cs1)c1ccc(NC(=O)c2cccs2)cc1 | nt | nt | 96.8 | nt | nt

Screening data deposited in PubChem BioAssay by several laboratories.
